Results published in the supplement of paper PMC10849652.
Of roughly 7,900 targets only a part is listed; those with a hit were picked by preference. About 0.6% of all pairs of compound and target were hits. A number with no mark means an inactive call.

Key:
Assay in all cases: log2 fold change, soluble protein after heating vs DMSO (PISA); higher = thermal stabilisation; K562 cells, 10 uM, 30 min; active = over 0.2 and 3.5 SD of the protein, either way, in both replicates (recomputed)
[1] = compound: CC1=C(C=C(C=C1)NC(=O)C2=CC(=CC=C2)C(C)(C)C#N)NC3=CC4=C(C=C3)N=CN(C4=O)C
Procedure, shortened: (§1)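 For each measurement, 10 μM compound was applied for 30 min to K562 cells at 2×10^6 cells/mL. Aliquots were heated for 3 min across 48°C-58°C, pooled, and extracted in PBS with 0.5% NP-40 at 4°C; the supernatant after 21,000xg for 90 min was soluble protein. This was quantified by TMTpro 16plex LC-MS/MS with channel sums equalised, and thermal stability was reported relative to control samples from duplicates, on a log2 fold-change scale.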

[2] = compound: CC1=C(C=C(C=C1)NC(=O)C2=CC(=CC=C2)N(C)C)NC(=O)C3=CC=C(C=C3)O
Procedure, shortened: as §1

[3] = compound: CC1=CC=C(C=C1)SC2=C3C=C(SC3=CN=C2)C(=O)N
Procedure, shortened: as §1

[4] = compound: CC1=NC(=CC=C1)C2=C(N=C(N2)C(C)(C)C)C3=CC4=NC=CN=C4C=C3
Procedure, shortened: as §1

Nexturastat A = compound: CCCCN(Cc1ccc(C(=O)NO)cc1)C(=O)Nc1ccccc1 [Nexturastat A]
Procedure, shortened: as §1

vemurafenib = compound: CCCS(=O)(=O)Nc1ccc(F)c(C(=O)c2c[nH]c3ncc(-c4ccc(Cl)cc4)cc23)c1F [vemurafenib]
Procedure, shortened: as §1

[5] = compound: CCCS(=O)(=O)Nc1ccc(F)c(C(=O)c2c[nH]c3ncc(Cl)cc23)c1F
Procedure, shortened: as §1

[6] = compound: CCCc1cc(C)[nH]c(=O)c1CNC(=O)c1cc(-c2ccnc(N3CCN(C)CC3)c2)cc2c1cnn2C(C)C
Procedure, shortened: as §1

givinostat = compound: CCN(CC)Cc1ccc2cc(COC(=O)Nc3ccc(C(=O)NO)cc3)ccc2c1 [givinostat]
Procedure, shortened: as §1

barasertib = compound: CCN(CCCOc1ccc2c(Nc3cc(CC(=O)Nc4cccc(F)c4)[nH]n3)ncnc2c1)CCOP(=O)(O)O [barasertib]
Procedure, shortened: as §1

[7] = compound: CC[C@@H]1C(=O)N(C)c2cnc(Nc3ccc(C(=O)NC4CCN(C)CC4)cc3OC)nc2N1C1CCCC1
Procedure, shortened: as §1

volasertib = compound: CC[C@@H]1C(=O)N(C)c2cnc(Nc3ccc(C(=O)N[C@H]4CC[C@H](N5CCN(CC6CC6)CC5)CC4)cc3OC)nc2N1C(C)C [volasertib]
Procedure, shortened: as §1

[8] = compound: CC[C@H](C)N1C=C(C2=C(C=C(C=C21)C3=CN=C(C=C3)N4CCNCC4)C(=O)NCC5=C(C=C(NC5=O)C)C)C
Procedure, shortened: as §1

epoxomicin = compound: CC[C@H](C)[C@@H](C(=O)N[C@@H]([C@@H](C)O)C(=O)N[C@@H](CC(C)C)C(=O)[C@]1(CO1)C)NC(=O)[C@H]([C@@H](C)CC)N(C)C(=O)C [epoxomicin]
Procedure, shortened: as §1

[9] = compound: CCn1c(C(=O)N(C2CC2)C2CC2)cc2c3c(ncn3C)c(Nc3cc(C)n(C)n3)nc21
Procedure, shortened: as §1

[10] = compound: CCn1cc(-c2ccnc3[nH]c(-c4cccc(CN(C)C)c4)cc23)c(-c2ccc(NC(=O)N(C)C)cc2)n1
Procedure, shortened: as §1

[11] = compound: CN(C)CC(=O)Nc1ccc2[nH]c(=O)c3ccccc3c2c1
Procedure, shortened: as §1

rosiglitazone = compound: CN(CCOC1=CC=C(C=C1)C[C@H]2C(=O)NC(=O)S2)C3=CC=CC=N3 (racemic) [rosiglitazone]
Procedure, shortened: as §1

[12] = compound: CN1C2=C(C3=C1C(=O)N(N=C3)CC4=CC(=CC=C4)N)SC(=C2)S(=O)C
Procedure, shortened: as §1

[13] = compound: CN1CCC(CNc2ccc3ncc(-c4cccc(OC(F)(F)F)c4)n3n2)CC1
Procedure, shortened: as §1

Sequence of UniProt P09497 (P09497 whole entry, looked up): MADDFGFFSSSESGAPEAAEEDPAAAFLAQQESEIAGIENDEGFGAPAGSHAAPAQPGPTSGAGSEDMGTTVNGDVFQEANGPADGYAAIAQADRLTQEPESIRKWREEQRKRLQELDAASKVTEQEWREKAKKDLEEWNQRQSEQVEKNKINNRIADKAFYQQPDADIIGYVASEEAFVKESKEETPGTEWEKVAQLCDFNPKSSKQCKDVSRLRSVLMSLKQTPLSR
Sequence of UniProt P11802 (P11802 whole entry, looked up): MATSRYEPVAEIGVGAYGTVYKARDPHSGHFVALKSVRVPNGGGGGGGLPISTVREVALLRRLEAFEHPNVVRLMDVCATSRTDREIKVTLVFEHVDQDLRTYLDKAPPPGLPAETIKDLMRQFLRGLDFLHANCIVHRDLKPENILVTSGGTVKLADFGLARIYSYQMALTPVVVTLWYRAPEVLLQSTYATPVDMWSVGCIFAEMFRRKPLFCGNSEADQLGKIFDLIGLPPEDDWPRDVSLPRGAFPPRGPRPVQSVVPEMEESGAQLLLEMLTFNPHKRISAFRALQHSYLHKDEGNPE
Sequence of UniProt Q14790 (Q14790 whole entry, looked up): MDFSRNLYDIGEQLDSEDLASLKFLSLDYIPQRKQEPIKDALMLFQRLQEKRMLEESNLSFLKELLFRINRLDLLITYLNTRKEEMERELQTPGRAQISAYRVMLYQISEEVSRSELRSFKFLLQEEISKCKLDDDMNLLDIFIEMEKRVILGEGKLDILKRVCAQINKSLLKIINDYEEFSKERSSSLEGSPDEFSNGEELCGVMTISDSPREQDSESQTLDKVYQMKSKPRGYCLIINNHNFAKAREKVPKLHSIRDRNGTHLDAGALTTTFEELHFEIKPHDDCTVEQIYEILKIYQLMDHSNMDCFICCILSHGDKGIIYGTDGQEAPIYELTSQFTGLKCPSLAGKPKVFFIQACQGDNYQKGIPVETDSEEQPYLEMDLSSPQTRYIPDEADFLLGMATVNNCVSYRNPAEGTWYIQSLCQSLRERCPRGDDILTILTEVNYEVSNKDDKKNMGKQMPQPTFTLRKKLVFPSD
Sequence of UniProt O60563 (O60563 whole entry, looked up): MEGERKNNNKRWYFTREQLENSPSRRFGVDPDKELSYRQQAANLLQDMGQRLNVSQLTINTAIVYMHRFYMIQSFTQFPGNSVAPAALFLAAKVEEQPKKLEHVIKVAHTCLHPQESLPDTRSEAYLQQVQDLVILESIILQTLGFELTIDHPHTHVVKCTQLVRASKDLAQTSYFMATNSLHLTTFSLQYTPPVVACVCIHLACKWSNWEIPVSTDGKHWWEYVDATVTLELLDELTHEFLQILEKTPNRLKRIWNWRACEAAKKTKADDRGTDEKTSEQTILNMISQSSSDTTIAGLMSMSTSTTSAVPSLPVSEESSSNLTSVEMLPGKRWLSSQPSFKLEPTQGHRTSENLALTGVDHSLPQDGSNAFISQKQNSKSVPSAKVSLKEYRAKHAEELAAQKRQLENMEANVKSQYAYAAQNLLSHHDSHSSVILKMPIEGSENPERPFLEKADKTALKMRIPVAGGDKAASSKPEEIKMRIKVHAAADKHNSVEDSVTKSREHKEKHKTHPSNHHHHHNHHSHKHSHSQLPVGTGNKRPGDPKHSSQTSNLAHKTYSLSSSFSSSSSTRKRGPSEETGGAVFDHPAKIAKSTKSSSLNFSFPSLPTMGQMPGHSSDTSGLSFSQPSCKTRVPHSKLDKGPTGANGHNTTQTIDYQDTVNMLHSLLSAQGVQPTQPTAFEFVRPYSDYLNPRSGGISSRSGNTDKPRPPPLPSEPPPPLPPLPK
Sequence of UniProt P51798 (P51798 whole entry, looked up): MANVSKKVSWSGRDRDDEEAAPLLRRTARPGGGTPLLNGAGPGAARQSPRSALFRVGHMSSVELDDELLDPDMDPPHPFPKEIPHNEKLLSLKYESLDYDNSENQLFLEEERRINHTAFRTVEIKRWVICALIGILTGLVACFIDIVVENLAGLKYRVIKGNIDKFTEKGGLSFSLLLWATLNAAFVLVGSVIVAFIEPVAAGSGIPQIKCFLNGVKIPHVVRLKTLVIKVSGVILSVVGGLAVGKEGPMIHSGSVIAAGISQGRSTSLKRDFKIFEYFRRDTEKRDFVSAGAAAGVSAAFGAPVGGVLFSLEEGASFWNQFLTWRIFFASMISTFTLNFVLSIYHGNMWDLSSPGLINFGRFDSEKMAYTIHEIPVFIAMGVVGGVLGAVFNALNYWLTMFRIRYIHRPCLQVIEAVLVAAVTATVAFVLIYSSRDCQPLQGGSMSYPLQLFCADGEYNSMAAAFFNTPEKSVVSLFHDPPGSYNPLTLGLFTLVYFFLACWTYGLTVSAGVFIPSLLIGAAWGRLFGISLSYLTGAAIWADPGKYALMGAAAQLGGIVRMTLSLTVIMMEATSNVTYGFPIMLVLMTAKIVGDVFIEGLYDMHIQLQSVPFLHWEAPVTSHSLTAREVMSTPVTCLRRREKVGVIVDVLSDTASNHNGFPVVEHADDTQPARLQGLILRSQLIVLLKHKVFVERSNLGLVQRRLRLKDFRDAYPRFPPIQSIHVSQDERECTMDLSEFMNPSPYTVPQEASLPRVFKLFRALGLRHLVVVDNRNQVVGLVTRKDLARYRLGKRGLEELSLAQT
Sequence of UniProt Q8IX12 (Q8IX12 whole entry, looked up): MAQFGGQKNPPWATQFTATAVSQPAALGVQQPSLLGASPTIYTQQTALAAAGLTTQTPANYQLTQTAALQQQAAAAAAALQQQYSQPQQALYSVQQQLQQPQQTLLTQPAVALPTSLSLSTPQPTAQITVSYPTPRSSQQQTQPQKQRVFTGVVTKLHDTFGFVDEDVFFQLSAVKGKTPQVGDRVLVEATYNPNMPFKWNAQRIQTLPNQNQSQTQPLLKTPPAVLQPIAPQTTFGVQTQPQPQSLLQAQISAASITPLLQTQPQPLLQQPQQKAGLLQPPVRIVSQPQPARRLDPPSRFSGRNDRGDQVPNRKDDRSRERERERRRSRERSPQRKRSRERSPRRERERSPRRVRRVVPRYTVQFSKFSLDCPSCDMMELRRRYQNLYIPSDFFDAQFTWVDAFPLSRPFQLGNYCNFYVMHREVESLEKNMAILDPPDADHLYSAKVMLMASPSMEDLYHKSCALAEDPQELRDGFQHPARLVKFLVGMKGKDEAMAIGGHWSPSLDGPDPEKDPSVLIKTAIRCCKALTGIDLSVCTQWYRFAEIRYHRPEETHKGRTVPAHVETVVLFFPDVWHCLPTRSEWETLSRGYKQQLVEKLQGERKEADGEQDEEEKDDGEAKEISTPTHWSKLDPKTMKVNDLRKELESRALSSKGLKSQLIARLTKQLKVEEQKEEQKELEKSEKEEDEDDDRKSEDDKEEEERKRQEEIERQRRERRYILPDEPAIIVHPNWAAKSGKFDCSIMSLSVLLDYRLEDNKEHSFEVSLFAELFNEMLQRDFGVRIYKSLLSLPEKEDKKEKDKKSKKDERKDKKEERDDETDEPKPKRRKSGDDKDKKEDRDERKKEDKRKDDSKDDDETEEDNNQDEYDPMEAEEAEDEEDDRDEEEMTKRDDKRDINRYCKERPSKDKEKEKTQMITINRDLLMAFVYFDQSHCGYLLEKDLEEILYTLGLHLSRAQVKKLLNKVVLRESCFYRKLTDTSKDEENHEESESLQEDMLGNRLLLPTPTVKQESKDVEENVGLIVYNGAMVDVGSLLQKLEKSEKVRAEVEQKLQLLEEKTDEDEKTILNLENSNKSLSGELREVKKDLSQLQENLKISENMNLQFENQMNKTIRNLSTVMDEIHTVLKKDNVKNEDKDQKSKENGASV
Sequence of UniProt Q96JB5 (Q96JB5 whole entry, looked up): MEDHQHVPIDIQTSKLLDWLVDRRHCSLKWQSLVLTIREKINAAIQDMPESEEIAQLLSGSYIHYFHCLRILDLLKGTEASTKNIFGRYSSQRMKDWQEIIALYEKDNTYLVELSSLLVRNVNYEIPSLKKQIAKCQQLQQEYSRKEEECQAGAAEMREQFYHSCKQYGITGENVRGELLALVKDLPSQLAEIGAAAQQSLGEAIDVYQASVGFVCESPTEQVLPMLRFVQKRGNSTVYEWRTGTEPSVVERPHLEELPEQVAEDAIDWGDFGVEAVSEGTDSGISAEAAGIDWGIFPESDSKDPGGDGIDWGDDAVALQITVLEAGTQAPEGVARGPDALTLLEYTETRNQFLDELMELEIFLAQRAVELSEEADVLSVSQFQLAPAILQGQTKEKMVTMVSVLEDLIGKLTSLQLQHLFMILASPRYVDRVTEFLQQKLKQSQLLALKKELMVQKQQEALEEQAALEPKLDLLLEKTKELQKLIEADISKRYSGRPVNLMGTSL
Sequence of UniProt P06493 (P06493 whole entry, looked up): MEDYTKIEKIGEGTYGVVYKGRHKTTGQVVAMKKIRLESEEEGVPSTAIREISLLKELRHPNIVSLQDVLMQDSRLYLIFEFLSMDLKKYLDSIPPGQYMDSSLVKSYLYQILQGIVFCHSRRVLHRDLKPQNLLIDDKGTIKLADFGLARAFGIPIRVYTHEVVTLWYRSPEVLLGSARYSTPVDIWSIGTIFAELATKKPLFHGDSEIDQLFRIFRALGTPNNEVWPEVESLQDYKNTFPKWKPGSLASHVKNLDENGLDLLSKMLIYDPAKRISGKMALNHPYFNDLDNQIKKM
Sequence of UniProt P51946 (P51946 whole entry, looked up): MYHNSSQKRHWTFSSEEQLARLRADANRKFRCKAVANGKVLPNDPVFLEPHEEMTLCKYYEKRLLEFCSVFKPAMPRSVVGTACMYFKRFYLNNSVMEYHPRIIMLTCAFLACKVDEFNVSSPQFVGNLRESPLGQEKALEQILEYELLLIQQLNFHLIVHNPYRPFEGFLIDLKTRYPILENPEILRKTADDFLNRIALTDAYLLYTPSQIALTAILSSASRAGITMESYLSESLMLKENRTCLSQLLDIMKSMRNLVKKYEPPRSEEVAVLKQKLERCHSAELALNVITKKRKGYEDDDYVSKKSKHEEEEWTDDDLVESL
Sequence of UniProt Q5JTJ3 (Q5JTJ3 whole entry, looked up): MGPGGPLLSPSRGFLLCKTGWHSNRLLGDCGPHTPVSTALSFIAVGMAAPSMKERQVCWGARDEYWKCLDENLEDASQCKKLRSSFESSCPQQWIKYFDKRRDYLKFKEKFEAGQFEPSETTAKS

Row | Target | log2 fold change [1] | log2 fold change [2] | log2 fold change [3] | log2 fold change [4] | log2 fold change (Nexturastat A) | log2 fold change (vemurafenib) | log2 fold change [5] | log2 fold change [6] | log2 fold change (givinostat) | log2 fold change (barasertib) | log2 fold change [7] | log2 fold change (volasertib) | log2 fold change [8] | log2 fold change (epoxomicin) | log2 fold change [9] | log2 fold change [10] | log2 fold change [11] | log2 fold change (rosiglitazone) | log2 fold change [12] | log2 fold change [13]
1 | CASP2 (UniProt P42575) | 0.025 | 0.001 | 0.215 | 0.056 | 0.004 | 0.026 | 0.193 | 0.086 | 0.039 | 0.026 | 0.058 | 0.112 | 0.078 | 0.024 | -0.016 | -0.153 | 0.031 | 0.072 | 0.008 | -0.08
2 | CCAR1 (UniProt Q8IX12) | 0.03 | -0.046 | -0.001 | -0.017 | 0.071 | 0.007 | 0.006 | -0.045 | 0.027 | -0.04 | 0.079 | 0.149 | 0.063 | 0.008 | -0.029 | -0.219 | 0.018 | 0.046 | -0.039 | -0.319 (active)
3 | COA6 isoform 2 (UniProt Q5JTJ3) | -0.054 | -0.012 | 0.767 (active) | 0.036 | 0.007 | -0.041 | -0.009 | -0.089 | -0.02 | -0.042 | 0.045 | 0.04 | -0.004 | 0.079 | -0.069 | 0.045 | -0.023 | -0.055 | -0.16 | 0.022
4 | CASP8 isoform 9 (UniProt Q14790) | -0.054 | -0.092 | 0.017 | -0.049 | 0.064 | 0 | 0.177 | 0.114 | 0.115 | 0 | 0.025 | -0.489 (active) | 0.065 | 0.052 | 0.025 | -0.019 | 0 | -0.034 | -0.026 | -0.082
5 | CLCN7 (UniProt P51798) | 0.027 | -0.026 | 0.029 | 0.006 | -0.07 | 0.001 | 0.038 | -0.068 | -0.007 | -0.015 | -0.338 (active) | -0.297 | 0.031 | -0.001 | -0.022 | -0.047 | -0.01 | 0.049 | 0.009 | -1.05 (active)
6 | CDK4 (UniProt P11802) | -0.077 | -0.003 | 0.015 | -0.005 | 0.166 | -0.161 | -0.128 | -0.025 | -0.009 | -0.023 | 0.16 | 0.071 | 0.117 | 0.16 | -0.018 |  | -0.085 | 0 | 0.146 | 
7 | CHCHD1 (UniProt Q96BP2) | -0.02 | -0.119 | 0.279 | 0.008 | 0.141 | -0.044 | 0.024 | -0.747 | 0.013 | -0.105 | -0.054 | -0.32 | -0.001 | -0.026 | -0.028 | -0.009 | 0.02 | 0.035 | 0.033 | -0.191
8 | CDK5RAP3 isoform 4 (UniProt Q96JB5) | 0.018 | -0.035 | 0.008 | 0.015 | 0.051 | 0.044 | 0.077 | -0.015 | 0.109 | 0.029 | -0.056 | -0.296 (active) | 0 | 0.021 | -0.044 | -0.007 | 0.033 | 0.055 | -0.024 | -0.002
9 | CA1 (UniProt P00915) | -0.028 | -0.008 | 0.03 | 0.014 | -0.051 | 0.048 | 0.016 | -0.039 | -0.021 | 0.008 | 0 | -0.02 | 0.01 | 0.016 | 0.003 | 0.042 | -0.002 | 0.045 | -0.034 | 0.134
10 | CCNT1 (UniProt O60563) | -0.033 | -0.018 | -0.02 | 0.005 | 0.218 | 0.027 | 0.007 | 0.023 | 0.022 | 0.022 | 0.023 | -0.085 | 0.069 | -0.063 | 0.028 | 0.035 | -0.055 | -0.024 | 0.132 | -0.036
11 | CCNH (UniProt P51946) | -0.023 | 0.007 | -0.015 | -0.056 | -0.002 | 0.003 | 0.018 | -0.029 | -0.007 | 0.031 | -0.034 | -0.028 | 0.021 | -0.024 | -0.004 | 0.046 | -0.019 | -0.001 | -0.069 | 0.005
12 | CDK1 (UniProt P06493) | 0.017 | -0.017 | 0.004 | 0.036 | -0.015 | 0.029 | 0.02 | 0.001 | 0.048 | 0.001 | -0.03 | -0.05 | 0.017 | 0.055 | -0.002 | 0 | 0.03 | 0.032 | 0.005 | -0.108
13 | CLTB (UniProt P09497) | -0.003 | -0.025 | -0.007 | 0.037 | -0.039 | -0.009 | -0.012 | -0.036 | 0.047 | -0.023 | 0.099 | 0.134 | -0.102 | 0.032 | 0.001 | -0.006 | -0.024 | -0.013 | -0.064 | 0.106
